Active and inactive are the calls of the source. Rule as the data show it, unless noted: active = inhibition above about 80%; inactive = the rest.
Legend:
[1] = viability loss with induced miR-34 in A549 – imaging, A549 dox-inducible miR-34, nuclei and caspase counts, primary screen (AID 1347080;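 active = compounds whose cell count with miR-34 switched on is under 0.7 times the count with it off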); conditions: A549 miR-34 inducible, Hoechst nuclei count, 48 h
[2] = MELAS cybrid and Rieske KO viability enhancers – cell-based, MELAS cybrids, Rieske KO mouse fibroblasts, CellTiter-Glo, primary screen (AID 1508586;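 active = mean z-score across replicates of 1.96 or higher in either the MELAS or the Rieske mutant cell line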;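 also: z relative to plate mean and SD of compound and empty wells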); conditions: low glucose
[3] = growth inhibition, single agent or in combination, cell-based, chromothripsis tumors, cisplatin or BGB combos (AID 1671449); conditions: LFS_MB_P medulloblastoma cells;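 also: cells exposed for 96 hours; 0% = vehicle DMSO and 100% = killing by high DMSO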
[4] = growth inhibition, single agent and combos, cell-based, chromothripsis tumors, cisplatin or BGB combos (AID 1671450); conditions: HDN33 neuroblastoma cells, stronger effect = higher value;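 also: cells exposed to compound for four days; 0% = vehicle DMSO and 100% = cell killing by high DMSO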
[5] = growth inhibition, single agents and combos, ICB984, cell-based, cisplatin or BGB combos, synergistic combos for chromothripsis tumors (AID 1671451; call rule not given here;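 also: cells exposed for 96 hours before readout; 0% = vehicle DMSO and 100% = killing by high DMSO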); conditions: ICB984 medulloblastoma cells, drug combinations, stronger effect = higher value
[6] = growth inhibition, single agents and combos, LFS_MB_1R, cell-based, cisplatin or BGB combos, synergistic combos for chromothripsis tumors (AID 1671452); conditions: LFS_MB_1R medulloblastoma cells, stronger effect = higher value;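 also: cells exposed for 96 hours before readout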
[7] = growth inhibition, single agents and combos, HTB85, cell-based, BGB or cisplatin IC20 combos, synergistic combos for chromothripsis tumors (AID 1671453); conditions: HTB85 osteosarcoma cells, drug combinations, stronger effect = higher value;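 also: cells exposed for 96 hours before readout; 0% = vehicle DMSO and 100% = high DMSO killing control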
[8] = growth inhibition, single agents and combos, CRL2098, cell-based, BGB or cisplatin IC20 combos, synergistic combos for chromothripsis tumors (AID 1671454); conditions: CRL2098 osteosarcoma cells, drug combinations, stronger effect = higher value;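 also: cells exposed for 96 h before readout; 0% = vehicle DMSO and 100% = killing by high DMSO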
[9] = growth inhibition, single agents and combos, HD-MB03, cell-based, BGB or cisplatin IC20 combos, synergistic combos for chromothripsis tumors (AID 1671455; in the data active = inhibition above about 83%;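 also: 0% = vehicle DMSO and 100% = high DMSO as cytotoxic control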); conditions: HD-MB03 medulloblastoma cells, stronger effect = higher value
[10] = growth inhibition, single agents and combos, UWB1.289, cell-based, BGB or cisplatin combos, synergistic combos for chromothripsis tumors (AID 1671456); conditions: UWB1.289 ovarian carcinoma cells, stronger effect = higher value;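 also: cells exposed to compound for four days; 0% = vehicle DMSO and 100% = killing by high DMSO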
[11] = growth inhibition, single agents and combos, LFS_MB_2R, cell-based, cisplatin combos, synergistic combos for chromothripsis tumors (AID 1671457); conditions: LFS_MB_2R medulloblastoma cells, stronger effect = higher value;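 also: cells exposed to compound for four days before readout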
[12] = growth inhibition, MDA-MB-436, cell-based, BGB or cisplatin combos, synergistic combos for chromothripsis tumors (AID 1671458; call rule not given here;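 also: cells exposed for 96 hours; 0% = vehicle DMSO and 100% = killing by high DMSO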); conditions: MDA-MB-436 breast carcinoma growth inhibition, drug combinations, stronger effect = higher value
[13] = UWB1.289_BRCA1 ovarian cancer growth, cell-based, BGB or cisplatin combinations (AID 1671459); conditions: UWB1.289 BRCA1 ovarian carcinoma, drug combinations, stronger effect = higher value
[14] = drug combination toxicity in non-malignant astrocytes – cell-based, BGB or cisplatin IC20 combos, cytotoxicity control for chromothriptic childhood tumor combination screen (AID 1671460); conditions: Human astrocytes, viability inhibition, drug combinations, at 0.5 µM, stronger effect = higher value;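 also: cells exposed to compounds for 96 hours before viability readout; 0% = vehicle and 100% = killing control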
[15] = BT084 cell growth, single and combined drugs, ICGC_MB145, cisplatin and BGB IC40 combos (AID 1671461); conditions: BT084 medulloblastoma cells, drug combinations, stronger effect = higher value;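 also: cells exposed to drugs for 96 hours; 0% = vehicle DMSO and 100% = high DMSO full killing control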
[16] = RCMB18 cell growth, single agent and combined, cisplatin and BGB IC40 combos (AID 1671462); conditions: RCMB18 medulloblastoma cells, stronger effect = higher value;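 also: cells exposed to compound for four days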
[17] = CRL1545 cell growth, single agent and combined, cisplatin and BGB IC20 combos (AID 1671464); conditions: CRL1545 osteosarcoma cells, stronger effect = higher value;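 also: cells exposed to compound for 96 hours before readout; 0% = vehicle DMSO and 100% = high DMSO killing control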
[18] = measured here: combination with BGB IC40, at 0.05 µM
[19] = measured here: with BGB IC20 combination, at 0.5 µM
[20] = measured here: with cisplatin IC20 combination, at 0.5 µM
[21] = measured here: combination with cisplatin, at 0.5 µM
[22] = measured here: combination with cisplatin, at 5 µM

For `Cc1cc(C#N)cc(C)c1Oc1nc(Nc2ccc(C#N)cc2)nc(N)c1Br`, the fold change ([1]; stronger effect = lower value, cell number ratio, induced over uninduced) was 0.85 (inactive), the fold change ([1]; measured here: relative caspase fold change +Dox/-Dox) was 2.01 and the cell count ([1]; measured here: total cells with miR-34 induction, stronger effect = lower value) was 3910. For the same molecule, the cell count ([1]; measured here: total cells without miR-34 induction) was 4600, the z-score ([2]; MELAS cybrid survival, CellTiter-Glo 48 h, stronger effect = higher value) was 0.252 (inactive) and the z-score ([2]; Rieske KO mouse fibroblast survival, CellTiter-Glo 72 h) was -0.21. The inhibition ([3]; at 0.5 µM, stronger effect = higher value) was -6.54% (inactive), the inhibition ([3]; measured here: combination with BGB IC20, at 0.005 µM) was -10% and the inhibition ([3]; measured here: combination with BGB IC40, at 0.005 µM) was -30.6%. It also gave an inhibition [3, 18] of -26%, an inhibition ([3]; measured here: combination with cisplatin, at 0.5 µM, stronger effect = higher value) of -19.3% and an inhibition ([3]; measured here: combination with cisplatin, at 5 µM, stronger effect = higher value) of -60.9%. The inhibition ([4]; BGB combo, at 5 µM) was -14.1%, the inhibition ([4]; at 0.5 µM) was -5.11% (inactive) and the inhibition ([4]; cisplatin combo, at 5 µM) was -9.1%. It also gave an inhibition [4, 19] of -9.33%, an inhibition [4, 20] of 0.249% and an inhibition ([4]; single agent, at 5 µM) of -3.14%. For the same molecule, the inhibition ([5]; BGB IC20 combo, at 0.005 µM) was -6.67%, the inhibition ([5]; BGB IC40 combo, at 0.005 µM) was -12.8% and the inhibition ([5]; BGB IC40 combo, at 0.05 µM) was -9.57%. For the same molecule, the inhibition ([5]; at 0.5 µM) was -33.3% (inactive), the inhibition ([5]; cisplatin combo, at 0.05 µM) was -12.6% and the inhibition ([5]; cisplatin combo, at 0.5 µM) was -45.3%. The inhibition ([5]; cisplatin combo, at 5 µM) was -4.46%, the inhibition ([5]; measured here: 5 uM single agent, at 5 µM) was -18.9% and the inhibition ([6]; at 0.5 µM) was -14.8% (inactive). The inhibition [6, 18] was -38.9%, the inhibition [6, 21] was -11.1% and the inhibition [6, 22] was -7.4%. The inhibition ([7]; at 0.5 µM) was -2.4% (inactive), the inhibition ([7]; measured here: with BGB IC20, at 0.5 µM) was -12.9% and the inhibition ([7]; measured here: with BGB IC20, at 5 µM) was -34.8%. It also gave an inhibition ([7]; measured here: with cisplatin IC20, at 0.5 µM) of -9.12%, an inhibition ([7]; measured here: with cisplatin IC20, at 5 µM) of -37.6% and an inhibition ([7]; single agent, at 5 µM) of -5.74%. For the same molecule, the inhibition ([8]; at 0.5 µM) was -46.8% (inactive), the inhibition ([8]; measured here: combination with BGB at IC20, at 0.5 µM) was -26.7% and the inhibition ([8]; measured here: combination with cisplatin at IC20, at 0.5 µM) was -48.1%. For the same molecule, the inhibition ([9]; at 0.5 µM) was -1.6% (inactive), the inhibition ([9]; measured here: combo with BGB at IC20, at 0.5 µM) was 6.5% and the inhibition ([9]; measured here: combo with cisplatin at IC20, at 0.5 µM) was -1.27%. For the same molecule, the inhibition ([10]; at 0.5 µM) was 1.48% (inactive), the inhibition ([10]; measured here: inhibition with BGB combination, at 0.05 µM) was -24.8% and the inhibition ([10]; measured here: inhibition with cisplatin combination, at 0.05 µM) was 0.893%. For the same molecule, the inhibition ([11]; at 0.5 µM) was -10.7% (inactive), the inhibition [11, 21] was -24.9% and the inhibition [11, 22] was -73.7%. The inhibition ([12]; at 0.5 µM) was -26.8% (inactive), the inhibition ([12]; measured here: BGB combination, at 0.5 µM) was -22.5% and the inhibition ([12]; measured here: BGB combination, at 5 µM) was -28.6%. It also gave an inhibition ([12]; measured here: cisplatin combination, at 0.5 µM) of -43.6%, an inhibition ([12]; measured here: cisplatin combination, at 5 µM) of -39.5% and an inhibition ([13]; BGB combination, concentration series, at 5 µM) of 11.2%. The inhibition ([13]; at 0.5 µM) was 1.32% (inactive), the inhibition ([13]; cisplatin combination, concentration series, at 5 µM) was 2.3% and the inhibition [14] was 3.72% (inactive). For the same molecule, the inhibition ([14]; measured here: combo with BGB IC20) was 14%, the inhibition ([14]; measured here: combo with cisplatin IC20) was -7.51% and the inhibition ([15]; at 0.5 µM) was -18% (inactive). The inhibition ([15]; cisplatin combination, at 0.5 µM) was -20.9%, the inhibition ([15]; cisplatin combination, at 5 µM) was -30.7% and the inhibition ([15]; measured here: BGB IC40 combination 0.05 uM, at 0.05 µM) was 7.73%. For the same molecule, the inhibition ([15]; single agent, at 5 µM) was -20.3%, the inhibition ([16]; at 0.5 µM) was -32.5% (inactive) and the inhibition ([16]; cisplatin combo, at 5 µM) was -24.1%. It also gave an inhibition ([16]; measured here: BGB IC40 combination, at 0.05 µM) of -39.7%, an inhibition [16, 21] of -23% and an inhibition ([16]; single agent, at 5 µM) of -29.9%. For the same molecule, the inhibition ([17]; at 0.5 µM) was 0.47% (inactive), the inhibition [17, 19] was 4.81% and the inhibition [17, 20] was -4%. It also gave an inhibition ([17]; single agent, at 0.05 µM) of -33.2% and an inhibition ([17]; single agent, at 5 µM) of 12%.

Reference: PubChem BioAssay
